# Measured values published in PubChem BioAssay (NCATS).
# Records with an inconclusive call do not appear. Calls of active or inactive are those of the source. Calls follow the shape of the dose curve; as a rule, active = well fitted activation curve with a large enough effect in the main read-out, with a control signal flat (not every such curve was filed as active); inconclusive = small, poorly fitted or top-dose-only effect, or effect the other way, or a change in a side signal; inactive = flat fitted curve, though single readings scatter.
# Molecular target: 3',5'-cyclic-AMP phosphodiesterase 4B (Homo sapiens) (UniProt Q07343)
# Assay: qHTS Assay for Inhibitors of PDE-IV (AID 607)
# Details: HEK293 ACTOne CNG channel cells, membrane potential fluorescence; series mostly up to 22.9 µM
# Description: NIH Chemical Genomics Center [NCGC]
# NIH Molecular Libraries Screening Centers Network [MLSCN]
# The cyclic nucleotide phosphodiesterases (PDEs) are proteins that catalyze hydrolysis of 3', 5'-cyclic nucleotides, such as cyclic adenosine monophosphate (cAMP) and cyclic guanosine monophosphate (cGMP), to their corresponding 5'-nucleotide monophosphates. These enzymes play an important role in controlling cellular concentrations of cyclic nucleotides and have a central role in a variety of intracellular signaling events. cAMP PDEs are emerging as a promising class of drug targets in asthma and cardiovascular disease therapeutic areas.
# There are no commercially available cell-based screening assays for PDE inhibitors: currently biochemical assays are done using pure substrates (cAMP or cGMP) and purified recombinant PDE enzymes. As with other biochemical screens on intracellular targets, false positives and false negatives may result from issues involving cell membrane permeability, cellular metabolism, and the like.
# Here we report the development of a cell-based screening assay for cAMP phosphodiesterase (PDE) inhibitors. The assay is based on the BD ACTOne# technology (BD Biosciences) which utilizes a modified cyclic nucleotide-gated channel (CNG) to monitor intracellular cAMP changes in live cells. The CNG channel is localized on the plasma membrane, and opens when the intracellular cAMP level increases, resulting in ion flux and cell membrane depolarization. The influx of cations through the CNG channel can be quantified using membrane potential (MP) dyes. We modified the BD ACTOne technology to allow the detection of PDE inhibitors, and performed an inhibitor screen for PDE-IV, which is expressed endogenously in HEK293 cells. We optimized this assay in homogeneous 1536-well plate assay format for high throughput screening.
# NCGC Assay Protocol Summary:
# The medium contained 10% FBS (Invitrogen), 2 mM L-glutamine, and 250 ug/ml G418 (Cellgro) and 1 ug/ml puromycin (Clontech). ACTOneTM parental cells (BD Biosciences) were maintained in the same medium without puromycin.
# The activity of the CNG channel was measured by BD ACTOneTM membrane potential dye kit (BD Biosciences). Forskolin, a positive control for cAMP activation and RO 20-1724, a PDE inhibitor, were both purchased from Sigma and solublized in DMSO.
# Sequence,Parameter,Value,Description
# 1,Reagent,3 uL,1000 cells/well 1536 TC treated Black plate
# 3,Compound,0.5 uL,Kalypsys dispense RO 20-1724 100 uM final [A]
# 4,Reagent,3 uL,BD membrane potential dye
# 6,Compound,23 nL,Final concentration was 0.7nM to 22.9uM
# 8,Detector,EX 535 / EM 590 [B],Envision
# Footnotes: [A] The stock 2 mM RO 20-1724 PDE inhibitor was made in 10 % DMSO. Parental cell line received 10 uM forskolin + 100 uM RO. [B] Envsion settings: Bottom Excitation 535/20 nm top emission 590/20, gain of 150 and 5 flashes per well.
# Keywords: PDE, PDE-IV, cytotoxicity, flourescence, MLSMR, MLSCN, NIH Roadmap, qHTS, NCGC
# 3',5'-cyclic-AMP phosphodiesterase 4B (Homo sapiens), sequence (Q07343 whole entry, looked up): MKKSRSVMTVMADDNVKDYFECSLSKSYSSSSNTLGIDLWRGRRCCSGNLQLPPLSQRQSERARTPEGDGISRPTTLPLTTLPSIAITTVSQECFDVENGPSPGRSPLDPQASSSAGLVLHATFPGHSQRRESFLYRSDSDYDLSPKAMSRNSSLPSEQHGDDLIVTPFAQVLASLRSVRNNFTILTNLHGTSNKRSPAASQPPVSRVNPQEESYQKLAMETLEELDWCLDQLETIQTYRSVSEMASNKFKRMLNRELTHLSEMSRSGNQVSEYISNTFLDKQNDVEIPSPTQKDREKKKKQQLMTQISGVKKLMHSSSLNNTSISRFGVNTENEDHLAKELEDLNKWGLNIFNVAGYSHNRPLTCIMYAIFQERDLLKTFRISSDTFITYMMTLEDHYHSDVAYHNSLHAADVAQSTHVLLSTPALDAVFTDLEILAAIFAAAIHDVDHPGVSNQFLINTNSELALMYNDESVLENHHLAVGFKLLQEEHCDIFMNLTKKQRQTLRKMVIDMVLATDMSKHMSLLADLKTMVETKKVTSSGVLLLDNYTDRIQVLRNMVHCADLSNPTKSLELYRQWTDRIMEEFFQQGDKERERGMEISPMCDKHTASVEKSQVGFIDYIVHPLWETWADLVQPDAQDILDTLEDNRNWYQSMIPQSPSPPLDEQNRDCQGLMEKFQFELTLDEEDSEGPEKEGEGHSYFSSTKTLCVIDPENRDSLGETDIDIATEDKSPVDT
row,SMILES,outcome
1,COc1cc2c(cc1OC)[C@@]13CCN4CC5=CCO[C@H](CC(=O)O)[C@@H]([C@H]1N2)[C@H]5C[C@H]43,inactive
2,C[C@@]12CC[C@H]3[C@@H](CC[C@@H]4C[C@H](O)CC[C@]43C)[C@H]1CC[C@H]2O,inactive
3,Cc1cc[c]([Sb]2[O][C@H]([C@H](O)[C@H](O)C(=O)O)[C@@H](CO)[O]2)cc1,inactive
4,N[C@H](CCl)C(=O)O,inactive
5,N[C@H](Cc1ccccc1)c1nn[nH]n1,inactive
6,O=C(O)CNC(=O)c1ccc([As](=O)(O)O)cc1,inactive
7,NCCP(=O)(O)O,inactive
8,CC(C)c1ccc(C(O)(C(=O)O)c2ccc(C(C)C)cc2)cc1,inactive
9,CCN(CC)c1ncnc2c1ncn2[C@@H]1O[C@@H](COP(=O)(O)OP(=O)(O)C(Br)(Br)P(=O)(O)O)[C@H](O)[C@@H]1O,inactive
10,CN[C@H]1[C@H](C)O[C@@H](O[C@@H]2C/C=C(/C)C/C(C)=C\C=C/CC[C@@H](C)CNC(=O)/C=C\C=C/[C@H]2C)C[C@@H]1O,inactive
11,C[C@@H](Cc1ccc(Cl)cc1Cl)NO,inactive
12,CC(C)(C)C(=O)CP(=O)(O)O,inactive
13,Nc1nnnn1CCO,inactive
14,C[n+]1c(/C=C\c2ccc(O)c3ncccc23)[se]c2ccccc21,inactive
15,ClCC[N+]12CC[N+](CCCl)(CC1)C2 (tested in a mixture with another compound),inactive
16,O=P(O)(O)CCP(=O)(O)O,inactive
17,O=C1N[C@@]2(CN3CCC2CC3)C(=O)N1CN(Cc1ccccc1)c1ccccc1,inactive
18,C[C@@H](O)CN(CCN(C[C@@H](C)O)C[C@@H](C)O)C[C@@H](C)O.O=[N+]([O-])O.[Cu],inactive
19,NS(=O)(=O)c1ccc(-c2ccc([As](=O)(O)O)cc2)cc1,inactive
20,N[C@H](Cc1ccc(N(CCCl)CCCl)cc1)C(=O)O,inactive

row,SMILES,outcome
1,CN(C)CCCNc1c2c(nc3ccc(Cl)cc13)CCCC2,inactive
2,CSC([N-]/N=C/c1cccc(C)n1)=[S]=[Cu].CS[C@H]([S-])[N-]/N=C/c1cccc(C)n1,inactive
3,c1ccc(CCN2CCCCCC2)nc1,inactive
4,N[C@H](Cc1ccc2oc3cc(=O)c4ccccc4c-3nc2c1)C(=O)O,inactive
5,O=C(Nc1cc[c]([Sb](=[O])([OH])[OH])cc1)c1ccccc1,inactive
6,CC[C@@](O)(C(=O)O)c1cc2n(c(=O)c1CO)Cc1cc3ccccc3nc1-2,inactive
7,C[C@]12CC[C@@H]3[C@H](CCC4=CC(=O)CC[C@]43C)[C@]1(O)CC[C@@]2(O)C(=O)CO,inactive
8,C[C@@H]1Cc2cc3c(cc2C(c2ccc(N)cc2)=NN1)OCO3,inactive
9,O=C(C[C@H](c1ccccc1)c1c(O)c2ccccc2oc1=O)c1ccccc1,inactive
10,O=C(O)[C@@H](Br)[C@H](Br)C(=O)O,inactive
11,c1cc(C2N3CCCN2CC3)ccn1 (stereo not given),inactive
12,N[C@H](Cn1oc(=O)[nH]c1=O)C(=O)O,inactive
13,CCOC(=O)[C@@H]1[C@@H]2c3ccccc3-c3ccccc3[C@H]2C[C@H]1O,inactive
14,C[C@]12CC[C@H](O)C[C@@H]1CC[C@H]1[C@H]2CC[C@]2(C)[C@H](C(=O)CO)CC[C@@H]12,inactive
15,COc1ccc(C[C@@H]2NC[C@H](O)[C@@H]2OC(C)=O)cc1,inactive
16,Cc1ccc(NC(=[OH+])c2cc3ccccc3cc2O)c(C)c1.Cc1ccc(NC(=[OH+])c2cc3ccccc3cc2O)c(C)c1.[Ni],inactive
17,N[C@@H](Cc1ccccc1)P(=O)(O)O,inactive
18,c1ccc2c(c1)Sc1ccccc1N2C[C@H]1CN2CCC1CC2,inactive
19,O=S(=O)(NCCO)c1cc[c]([Sb](=[O])([OH])[OH])cc1,inactive
20,C[C@@H]1O[C@@H](O[C@H]2C[C@@H](O)[C@@]3(CO)[C@H]4[C@H](O)C[C@]5(C)[C@@H](C6=CC(=O)OC6)CC[C@]5(O)[C@H]4CC[C@@]3(O)C2)[C@@H](O)[C@H](O)[C@H]1O,inactive
